# Where a name gives a salt, the structure may show the parent alone.
# Legend:
# Experiment in all cases: Euclidean distance of Cell Painting phenotypic profile (signed KS, 77 features) to DMSO centroid (dimensionless distance); 5 or 10 uM (library dependent); higher = stronger phenotypic change vs DMSO (phenoactivity)
# Settings in all cases: 48 h
# 786-O = test system: 786-O
# Outline: (§1)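 Phenoactivity is defined as the Euclidean distance from a compound profile to the median vehicle profile. Each profile comprised 77 Harmony features, scored as signed Kolmogorov-Smirnov statistics versus same-plate vehicle wells, then plate-position corrected, correlation-weighted and replicate-averaged at the top dose. Five cancer lines and one healthy fibroblast line were exposed to library compounds for 48 h at 10 or 5 uM (0.1% DMSO final).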
# A549 = test system: A549
# Outline: as §1
# FB = test system: FB
# Outline: as §1
# HEPG2 = test system: HEPG2
# Outline: as §1
# OVCAR4 = test system: OVCAR4
# Outline: as §1
Compound,Euclidean distance (786-O),Euclidean distance (A549),Euclidean distance (FB),Euclidean distance (HEPG2),Euclidean distance (OVCAR4)
C[C@@H](O)[C@H]1C(=O)N2C(C(=O)O)=C(S[C@@H]3CN[C@H](C(=O)Nc4cccc(C(=O)O)c4)C3)[C@H](C)[C@H]12 [Ertapenem sodium],0.672,0.953,0.956,0.854,0.913
O=c1c(-c2ccc(O)cc2)coc2c([C@@H]3O[C@H](CO)[C@@H](O)[C@H](O)[C@H]3O)c(O)ccc12 [Puerarin],0.929,0.728,0.661,0.584,1.35
CS(=O)(=O)c1ccc(Oc2cc(F)cc(C#N)c2)c2c1[C@H](O)C(F)(F)C2,1.1,1.02,1.28,0.605,1.38
c1ccc(C2CN3CCSC3=N2)cc1 (stereo not given) [Tetramisole HCl],1.45,0.708,1.19,1.31,1.25
O=C(O)c1cc(O)c2c(c1)[C@H]([C@H]1c3cc(C(=O)O)cc(O)c3C(=O)c3c(O[C@@H]4O[C@H](CO)[C@@H](O)[C@H](O)[C@H]4O)cccc31)c1cccc(O[C@@H]3O[C@H](CO)[C@@H](O)[C@H](O)[C@H]3O)c1C2=O [Sennoside A],0.91,0.674,1.07,0.438,1.12
O=C(c1ccccc1)c1ccc2n1CCC2C(=O)O (stereo not given) [Ketorolac tromethamine salt],0.861,0.868,0.834,0.47,0.82
Cc1ccccc1C(OCCN(C)C)c1ccccc1 (stereo not given) [Orphenadrine Hydrochloride],0.905,1.11,0.736,0.938,1.08
C[C@]12C=CC(=O)N[C@@H]1CC[C@@H]1[C@@H]2CC[C@]2(C)[C@@H](C(=O)Nc3cc(C(F)(F)F)ccc3C(F)(F)F)CC[C@@H]12 [Dutasteride],1.17,1.7,1.03,0.422,1.01
Cc1nnc(C(=O)NC(C)(C)c2nc(C(=O)NCc3ccc(F)cc3)c(O)c(=O)n2C)o1 [Raltegravir potassium],1.12,0.895,1.33,0.632,1.04
CC1(C)S[C@@H]2[C@H](NC(=O)C(C(=O)O)c3ccccc3)C(=O)N2[C@H]1C(=O)O (stereo not given in full) [Carbenicillin disodium],1.39,1.07,0.969,0.836,1.76
Cc1nnc(SCC2=C(C(=O)O)N3C(=O)[C@@H](NC(=O)Cn4cnnn4)[C@H]3SC2)s1 [Cefazolin],1.28,0.455,1.6,0.891,1.58
CC[C@H](C)[C@H](N)C1=N[C@H](C(=O)N[C@@H](CC(C)C)C(=O)N[C@H](CCC(=O)[O-])C(=O)N[C@H](C(=O)N[C@H]2CCCCNC(=O)[C@H](CC(N)=O)NC(=O)[C@@H](CC(=O)[O-])NC(=O)[C@H](Cc3cnc[nH]3)NC(=O)[C@@H](Cc3ccccc3)NC(=O)[C@H]([C@@H](C)CC)NC(=O)[C@@H](CCCN)NC2=O)[C@@H](C)CC)CS1.[Zn+2] [Bacitracin Zinc],0.919,0.811,0.932,1.77,1.44
CCc1cc2c(cc1N1CCC(N3CCOCC3)CC1)C(C)(C)c1[nH]c3cc(C#N)ccc3c1C2=O [Alectinib hydrochloride],1.42,2.36,1.91,0.611,1.42
CC(=O)[C@@]1(O)CC[C@H]2[C@@H]3CCC4=CC(=O)CCC4=C3[C@@H](c3ccc(N(C)C)cc3)C[C@@]21C [Ulipristal],0.949,1.22,1.05,1.13,0.761
Nc1ccc(S(=O)(=O)Nc2ccccn2)cc1 [Sulfapyridine],0.73,1.12,0.894,0.884,1.27
S=C(N/N=C1/CCCc2cccnc21)N1CCN(c2ccccn2)CC1,3.03,3.6,3.2,2.23,1.11
C[C@@H]1CN(c2c(F)c(N)c3c(=O)c(C(=O)O)cn(C4CC4)c3c2F)C[C@H](C)N1 [Sparfloxacin],0.878,1.28,0.552,0.632,1.26

# Reference: the supplement of paper PMC10127200
